# Laboratory results from PubChem BioAssay (Tox21).
# Records with an inconclusive call do not appear. Unmarked numbers belong to inactive results. The source made the active and inactive calls. Calls come from the whole dose curve.
# Assay: qHTS assay to identify small molecule agonists of the hypoxia (HIF-1) signaling pathway - cell viability counter screen (AID 1224844); note: nearly all actives have a fitted effect of over 50% in size
# Conditions: HRE-bla ME-180 viability, CellTiter-Glo luminescence, 17 h; series mostly up to 76.8 µM; activity change, negative = cytotoxicity: at the top concentration
# From the text: National Center for Advancing Translational Sciences [NCATS]
# NIH Chemical Genomics Center [NCGC]
# U.S. Environmental Protection Agency [EPA]
# National Institutes of Environmental Health Sciences [NIEHS]
# National Toxicology Program [NTP]
# U.S. Food and Drug Administration [FDA]
# Hypoxia-inducible factor-1 (HIF-1) is the major hypoxia-regulated transcription factor that controls cellular responses to low oxygen concentration. HIF-1 is composed of two subunits: hypoxia responsive HIF-1-alpha and constitutively expressed HIF-1-beta, which is also known as aryl hydrocarbon receptor nuclear translocator. During hypoxic conditions, HIF-1-alpha heterodimerizes with HIF-1-beta and translocates into the nucleus where the HIF-1 complex binds to the hypoxia-response element (HRE) and activates expression of target genes such as VEGF (vascular endothelial growth factor). The HIF-1 pathway is essential to normal growth and development, and is involved in the pathophysiology of cancer, inflammation, and ischemia.
# Using a beta-lactamase reporter-gene under control of the hypoxia response element, a cell-based assay [CellSensor(TM) HRE-bla ME-180 from Life Technologies, Carlsbad, CA] was used to measure hypoxia-induced signaling. Tox21 10K library compounds were measured for their ability to induce the reporter gene activity. The cytotoxicity of the Tox21 compound library against HRE-bla ME-180 cell line was tested in parallel by measuring cell viability using CellTiter-Glo assay (Promega, Madison, WI) in the same assay wells.
# Tox21 Assay Protocol Summary:
# HRE-bla ME-180 cells were dispensed at 2,000 cells per well in 6 uL of assay medium containing 0.5% dialyzed FBS into black wall/clear-bottom 1536-well plates using a Multidrop Combi (Thermo Scientific, Waltham, MA) dispenser. After the assay plates were incubated at 37C and 5% CO2 for 5 hrs, 23 nL of compounds dissolved in DMSO, positive controls or DMSO only was transferred to each well of the assay plate using a Pintool station (Kalypsys, San Diego, CA). The assay plates were incubated at 37C and 5% CO2 for 17 hrs. One uL of LiveBLAzerTM B/G FRET substrate (CCF4-AM) (Life Technologies) was added to each well using a Flying Reagent Dispenser (FRD, Aurora Discovery, San Diego, CA). After 2 hr incubation at room temperature, fluorescence intensity (405 nm excitation, 460 nm and 530 nm emissions) was measured using an Envision plate reader (PerkinElmer, Shelton, CT). For cytotoxicity, 4 ul/well of CellTiter-Glo reagent was added into the assay plates using an FRD. After 30 min incubation at room temperature, the luminescence intensity was measured using a ViewLux plate reader (PerkinElmer).
# % is set by controls: 0 for no effect and ±100 for the full control effect; potency is the fitted concentration of half-maximal effect.
Compound,"activity change, negative = cytotoxicity",Potency
CCO[Si](CCCN=C=O)(OCC)OCC,0.45%,–
Nc1ncnc2c1ncn2Cc1c(F)cccc1Cl,-0.0237% [at 35.3 µM],–
CN1[C@@H]2CC[C@H]1CC(NC(=O)n1c(=O)[nH]c3ccccc31)C2 (stereo not given in full),-2.88% [at 35.3 µM],–
COc1ccc(NC(C)=O)cc1,1.49%,–
CC(=O)N[C@@H](CCC(N)=O)C(=O)O,4.14% [at 35.3 µM],–
c1ccc(SCCSc2ccccc2)cc1,10.4%,–
CCc1cc(S(=O)(=O)O)c2cc(C(C)C)cccc1-2,3.52% [at 35.3 µM],–
Nc1ccc2cc(S(=O)(=O)O)ccc2c1,-1.38%,–
CSc1nc(NC2CC2)nc(NC(C)(C)C)n1,9.41%,–
CCCCCCCCN(C)CCCCCCCC,0.0924%,–
OC1OC[C@@H](O)[C@H](O)[C@H]1O (stereo not given in full),2.44%,–
O=C1C(CCS(=O)c2ccccc2)C(=O)N(c2ccccc2)N1c1ccccc1 (stereo not given),-2.22% [at 35.3 µM],–
C=C(C)C(=O)OCCCCCCCCCCCCCCCCCC,5.2% [at 15.8 µM],–
COc1ccc(N=[N+]([O-])c2ccc(OC)cc2)cc1,12.4%,–
OCC(O)[C@@H](O)[C@H](O)[C@H](O)CO[C@H]1O[C@H](CO)[C@@H](O)[C@H](O)[C@H]1O (stereo not given in full),2.74%,–
c1cc(CN2CCCCC2)cc(OCCCNc2nc3ccccc3s2)c1,-3.67% [at 35.3 µM],–
COC(=O)c1ccc(C(=O)OC)c(C(=O)OC)c1,-12.2%,–
CCCc1ccccc1O,-22.5%,–
C=CC(=O)OCCCCCC,10.8%,–
O=C1CC2(CCCC2)CC(=O)N1,1.9% [at 35.3 µM],–

Compound,"activity change, negative = cytotoxicity",Potency
CCn1cc(C(=O)O)c(=O)c2cc(F)c(N3CCN(C)CC3)cc21,-1.72% [at 15.8 µM],–
Cc1cc(C)cc(OCC2CNC(=O)O2)c1 (stereo not given),1.36% [at 35.3 µM],–
C(=C(c1ccccc1)c1ccccc1)c1ccccc1,-1.82%,–
NCCN1CCNC1=O,-0.914%,–
C1CCCCCCCCCCC1,3.97% [at 15.8 µM],–
CN(C)C(=O)Nc1ccccc1,0.841%,–
CCC(=O)/C=C/c1ccc(OC)cc1,16.4%,–
O=c1[nH]c2ccccc2c(=O)n1CCCl,0.581% [at 35.3 µM],–
CC(C)c1cccc(O)c1,4.85%,–
CCCCC1CCCCC(=O)O1 (stereo not given),0.663%,–
OCc1ccccn1,-1.01% [at 35.3 µM],–
O=C(O)Cc1cc(I)c(Oc2cc(I)c(O)c(I)c2)c(I)c1,–,24.1 µM (active)
CC(C)[N+](C)(C)CC(O)COc1cccc2ccccc12 (stereo not given),5.74% [at 35.3 µM],–
CCC(=O)Nc1cccc(N)c1,8.84%,–
CCn1c(=O)c2c(nc(/C=C/c3ccc(OC)c(OC)c3)n2C)n(CC)c1=O,-3.78% [at 35.3 µM],–
CC(C)(O)C(=O)c1ccc(OCCO)cc1,6.65%,–
O=C(CCOCCOCCOCCOCCC(=O)Nc1c(I)cc(I)c(C(=O)O)c1I)Nc1c(I)cc(I)c(C(=O)O)c1I,0.223% [at 35.3 µM],–
Oc1ccc2c(c1)OC[C@@H](N1CCC(O)(c3ccc(F)cc3)CC1)[C@H]2O,1.3% [at 35.3 µM],–
C=C(C)C(=O)NCCCN(C)C,2.54%,–
CCCC(C)CO (stereo not given),6.23%,–
